# Laboratory results published in the supplement of paper PMC10646978.
# ± gives the standard deviation.
# Legend:
# Settings in all cases: modulator concentration 10 µM
# [1] = test system: RAW-Dual (murine macrophage reporter line); experiment: NF-kB reporter (SEAP) activity fold change vs agonist alone; higher = enhanced NF-kB activity
# How it was run: (§1)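 RAW-Dual murine macrophage reporter cells were plated at 50 000 per well in 384-well plates, pin-transferred compound to 10 μM final, and pre-incubated for 1 hour at 37 °C before a PRR agonist was added and the cells incubated overnight. NF-κB activity was read from supernatant SEAP with QUANTI-Blue at 620 nm absorbance, and IRF activity from Lucia luciferase with QUANTI-Luc by luminescence. Each signal was expressed as fold change by dividing by the mean agonist-only control on the same plate. Two replicate plates were averaged, with errors obtained by propagation.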
# [2] = test system: RAW-Dual (murine macrophage reporter line); experiment: IRF reporter (Lucia luciferase) activity fold change vs agonist alone; higher = enhanced IRF activity
# How it was run: as §1
# [3] = test system: RAW-Dual (murine macrophage reporter line); experiment: viability score (confluency relative to resting cells, overnight) (fraction); higher = more viable, active = viable (0.7 or more)
# How it was run: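 Two confluency masks, generated with IncuCyte software over all imaged wells, were applied to IncuCyte images of RAW-Dual macrophages. The cells, in 384-well plates, had been exposed overnight to 10 μM final compound. The viability score is confluency as a fraction of resting cells, and a compound met the cutoff only with both masks above 70% of resting cells.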
# [4] = agonist: CpG ODN 1826 0.5 ug/mL
SMILES,"NF-kB reporter [1, 4]",NF-kB reporter ([1]; agonist: LPS 0.1 ug/mL),NF-kB reporter ([1]; agonist: MPLA […]),IRF reporter ([2]; agonist: 3'3'-cGAMP 10 ug/mL),IRF reporter ([2]; agonist: LPS 0.1 ug/mL),IRF reporter ([2]; agonist: MPLA […]),viability score [3]
CCN1CCN(CC(O)COc2ccc(C(C)(C)C)cc2C(C)(C)C)CC1.Cl.Cl (configuration not stated),0.72 ± 0.12,0.999 ± 0.08,2.1 ± 0.29,0.96 ± 0.052,1.24 ± 0.14,2.24 ± 0.24,0.25 (inactive)
CN1CCN(C2=NC(=O)C(=Cc3ccc(Cl)cc3Cl)S2)CC1,0.833 ± 0.076,0.86 ± 0.068,1.15 ± 0.099,0.956 ± 0.051,1.42 ± 0.099,1.59 ± 0.18,0.999 (active)
COc1ccc(-c2cc(C(F)F)nn2-c2ccc(S(N)(=O)=O)cc2)cc1F,0.989 ± 0.29,0.98 ± 0.05,0.993 ± 0.068,0.935 ± 0.052,1.3 ± 0.24,1.23 ± 0.18,0.998 (active)
COc1ccc(-c2cc(CNC(=O)C3CCC3)no2)cc1,1.15 ± 0.075,1.02 ± 0.1,0.934 ± 0.034,0.877 ± 0.052,1.06 ± 0.086,0.986 ± 0.23,0.995 (active)
CCN(CC)CCOC(=O)C(c1ccccc1)C1CCCCC1.Cl (configuration not stated),1.04 ± 0.08,0.861 ± 0.076,0.878 ± 0.082,1.07 ± 0.033,1.31 ± 0.13,1.52 ± 0.18,0.948 (active)
CS(=O)(=O)c1ccc(C2=C(c3ccccc3)C(=O)OC2)cc1,0.962 ± 0.09,1.04 ± 0.071,0.975 ± 0.042,1.05 ± 0.058,0.97 ± 0.074,0.946 ± 0.084,0.997 (active)
CCOC(=O)C1=C(C)NC(C)=C(C(=O)OCC)C1c1ccc(OC)cc1OC,1.01 ± 0.21,1.27 ± 0.12,1.16 ± 0.18,1.01 ± 0.033,1 ± 0.24,1.25 ± 0.24,1 (active)
CC(O)Cn1cnc2c1c(=O)n(C)c(=O)n2C (configuration not stated),1.06 ± 0.082,1.06 ± 0.065,1.01 ± 0.036,0.99 ± 0.07,0.972 ± 0.11,0.957 ± 0.11,0.998 (active)
CCOC(=O)OC(C)OC1=C(C(=O)Nc2ccccn2)N(C)S(=O)(=O)c2ccccc21 (configuration not stated),1.12 ± 0.15,1.28 ± 0.25,0.995 ± 0.056,0.948 ± 0.029,1.37 ± 0.34,1.32 ± 0.12,0.989 (active)
CN1CCN(c2ccc(-c3cccc(NC(=O)COc4ccc(Cl)cc4)c3)nn2)CC1,0.24 ± 0.029,0.966 ± 0.053,0.891 ± 0.021,0.572 ± 0.032,0.946 ± 0.057,0.966 ± 0.081,0.97 (active)
Cc1cc(OCC(=O)NC2CC(C)(C)NC(C)(C)C2)ccc1Br,0.843 ± 0.1,1.03 ± 0.079,1.05 ± 0.043,0.952 ± 0.041,1.1 ± 0.079,1.55 ± 0.19,0.976 (active)
Cn1nc(CNS(=O)(=O)c2cccc(C(F)(F)F)c2)c2c1CCOC2,1.13 ± 0.34,1.08 ± 0.061,1.02 ± 0.065,0.955 ± 0.035,1.05 ± 0.13,1.12 ± 0.11,1 (active)
O=S(=O)(c1ccc(-n2cccn2)cc1)N1CC(n2cc(C3CC3)nn2)C1,1.01 ± 0.068,1.11 ± 0.1,0.939 ± 0.066,0.966 ± 0.076,1.21 ± 0.077,0.999 ± 0.085,0.993 (active)
O=C(CSc1nc2c(c(=O)n1-c1ccccc1)SCC2)N1CCN(c2ccccc2)CC1,0.985 ± 0.08,1.09 ± 0.057,1.14 ± 0.036,1.15 ± 0.081,0.879 ± 0.046,0.953 ± 0.076,1 (active)
CC(NC(=O)C(=O)NN=Cc1ccc(Cl)cc1Cl)c1ccccc1 (configuration not stated),0.967 ± 0.095,1.16 ± 0.077,0.953 ± 0.084,1.22 ± 0.051,1.39 ± 0.16,1.14 ± 0.11,0.991 (active)
CCN(CC)CC#CC(OC)(c1ccccc1)c1ccccc1.Cl,0.356 ± 0.088,0.414 ± 0.063,0.47 ± 0.082,0.549 ± 0.019,1.16 ± 0.16,1.29 ± 0.23,0.148 (inactive)
COc1ccc(C(=O)Nc2ccc(Br)c(C)c2)cc1,1.03 ± 0.089,1.1 ± 0.088,1.1 ± 0.038,0.767 ± 0.029,1.01 ± 0.098,1.2 ± 0.14,1 (active)
CCN(CC)c1ccc(C=NNC(=O)c2ccc(O)cc2)c(O)c1,2.52 ± 0.2,1.31 ± 0.089,5.86 ± 0.2,0.2 ± 0.0075,0.845 ± 0.038,0.758 ± 0.12,0.577 (inactive)
OC(c1cc(C(F)(F)F)nc2c(C(F)(F)F)cccc12)C1CCCCN1 (configuration not stated) [Prestw-126],0.781 ± 0.051,0.973 ± 0.1,0.887 ± 0.059,1.13 ± 0.076,2.89 ± 0.33,1.75 ± 0.16,0.0879 (inactive)
CCC(C(=O)N1CCC2(CC1)CC2(F)F)c1ccccc1 (configuration not stated),1.08 ± 0.069,1.08 ± 0.098,1.62 ± 0.45,1.06 ± 0.048,1.19 ± 0.24,1.36 ± 0.33,0.911 (active)
COc1ccc(CC(=O)N2CCCc3ccccc32)cc1OC,0.909 ± 0.078,0.778 ± 0.054,1.01 ± 0.09,0.973 ± 0.046,1.41 ± 0.1,1.6 ± 0.17,1.02 (active)
Cl.O=C1c2cccc3c2[C@H](CCC3)CN1[C@@H]1CN2CCC1CC2,1.03 ± 0.17,0.655 ± 0.053,0.823 ± 0.11,0.582 ± 0.022,0.918 ± 0.17,0.987 ± 0.12,0.974 (active)
COCCNCCOc1ccccc1C(C)C,0.767 ± 0.12,1.03 ± 0.084,0.899 ± 0.069,0.895 ± 0.031,1.32 ± 0.26,1.26 ± 0.18,0.554 (inactive)
COc1cc2nc(N(C)CCCNC(=O)C3CCCO3)nc(N)c2cc1OC (configuration not stated) [Prestw-322],1.45 ± 0.43,0.957 ± 0.11,1.02 ± 0.068,0.695 ± 0.13,0.934 ± 0.35,0.866 ± 0.11,0.996 (active)
CS(=O)(=O)N1CCCCC1C(=O)N(CC1CCCO1)c1nc2c(F)cccc2s1 (configuration not stated),0.814 ± 0.072,1.02 ± 0.1,0.773 ± 0.054,1.24 ± 0.078,1.19 ± 0.077,1.23 ± 0.16,0.966 (active)
CN1C[C@@H]2c3ccccc3Oc3ccc(Cl)cc3[C@H]2C1.O=C(O)/C=C\C(=O)O,0.164 ± 0.03,0.821 ± 0.14,0.908 ± 0.14,0.475 ± 0.044,0.914 ± 0.088,1.07 ± 0.13,0.252 (inactive)
